# Assay results: PubChem BioAssay
# The source made the active and inactive calls.
# Columns and labels:
# [1] = E. coli DRC41 culture turbidity changes, primary screen, E. coli filamentation inducer project, strain DRC41, OD650, 48 h (AID 1152);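 further: E. coli MC1000 strain DRC41 lacking acrAB efflux pump and sulA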; conditions: E. coli DRC41 (acrAB sulA), higher = more signal, called active from +8 up or from −8 down
# [2] = small-molecule binders of probe aLefty1, primary screen, biochemical, small-molecule microarray, 635/667 nm fluorescence (AID 1153); conditions: higher = more signal;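 further: score merges spot fluorescence with signal-to-noise ratio from the scanned slide images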
# [3] = PSAC antagonists in infected red cells, primary screen, cell-based, P. falciparum Indochina, OD700, 1 h (AID 1154); conditions: P. falciparum Indochina infected RBC osmotic lysis, higher = more signal, called active from +8 up or from −8 down
# [4] = PSAC antagonists in infected red cells, primary screen, cell-based, P. falciparum Indochina, OD700, 2 h (AID 1155);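 further: lysis reports solute entry through the parasite surface anion channel PSAC; channel blockers reduce lysis of infected cells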; conditions: P. falciparum Indochina infected erythrocytes, osmotic lysis OD700; higher = more signal, called active from +8 up or from −8 down
# [5] = osmotic lysis modulators in infected erythrocytes, primary screen, PSAC antagonist project, cell-based, P. falciparum Indochina, OD700, 3 h (AID 1156); conditions: higher = more signal, called active from +8 up or from −8 down
# [6] = PSAC antagonists in infected red cells, primary screen, cell-based, P. falciparum Indochina, OD700, 18 h (AID 1157); conditions: P. falciparum Indochina infected erythrocytes, osmotic lysis OD700, 18 h; higher = more signal, called active from +8 up or from −8 down
# [7] = modulators of S6 phosphorylation in cells, primary screen, cell-based, A549, cytoblot, luminescence, serum-stimulated (AID 1158); conditions: A549 phospho-S6 cytoblot, 5 h, higher = more signal;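 further: serum-stimulated A549 lung adenocarcinoma cells; signal is phosphorylated S6 detected by cytoblot immunostaining with HRP secondary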
# [8] = target: NADPH oxidase 2 (Homo sapiens) (UniProt P04839); experiment: NOX2-dependent H2O2 signal modulators, primary screen, NOX inhibitor project, cell-based, HEK293-NOX2, PMA-stimulated, Amplex Red fluorescence (AID 1159); conditions: 45 min, higher = more signal, called active from +8 up or from −8 down; further: test concentration not given here
# Sequence of NADPH oxidase 2 (Homo sapiens) (P04839 whole entry, looked up): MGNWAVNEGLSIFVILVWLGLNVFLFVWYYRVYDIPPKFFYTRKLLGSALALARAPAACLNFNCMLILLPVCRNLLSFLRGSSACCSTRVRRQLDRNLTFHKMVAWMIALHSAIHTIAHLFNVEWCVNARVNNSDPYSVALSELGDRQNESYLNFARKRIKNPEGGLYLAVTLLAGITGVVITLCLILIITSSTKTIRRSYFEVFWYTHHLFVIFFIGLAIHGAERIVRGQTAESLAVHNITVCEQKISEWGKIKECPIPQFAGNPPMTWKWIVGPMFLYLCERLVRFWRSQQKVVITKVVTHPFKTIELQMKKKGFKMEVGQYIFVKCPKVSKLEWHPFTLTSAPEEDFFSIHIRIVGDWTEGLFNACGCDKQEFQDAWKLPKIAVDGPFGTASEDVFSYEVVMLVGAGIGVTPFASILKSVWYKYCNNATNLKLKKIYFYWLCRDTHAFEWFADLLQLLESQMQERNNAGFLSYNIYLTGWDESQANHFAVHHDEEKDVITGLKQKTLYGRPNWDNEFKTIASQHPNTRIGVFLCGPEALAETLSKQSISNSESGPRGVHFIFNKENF
# [9] = target: NADPH oxidase 4 (Homo sapiens) (UniProt Q9NPH5); experiment: NOX4-dependent H2O2 signal modulators, primary screen, NOX inhibitor project, cell-based, HEK293-NOX4, tetracycline-induced, Amplex Red fluorescence (AID 1160); conditions: 45 min, higher = more signal, called active from +8 up or from −8 down
# Sequence of NADPH oxidase 4 (Homo sapiens) (Q9NPH5 whole entry, looked up): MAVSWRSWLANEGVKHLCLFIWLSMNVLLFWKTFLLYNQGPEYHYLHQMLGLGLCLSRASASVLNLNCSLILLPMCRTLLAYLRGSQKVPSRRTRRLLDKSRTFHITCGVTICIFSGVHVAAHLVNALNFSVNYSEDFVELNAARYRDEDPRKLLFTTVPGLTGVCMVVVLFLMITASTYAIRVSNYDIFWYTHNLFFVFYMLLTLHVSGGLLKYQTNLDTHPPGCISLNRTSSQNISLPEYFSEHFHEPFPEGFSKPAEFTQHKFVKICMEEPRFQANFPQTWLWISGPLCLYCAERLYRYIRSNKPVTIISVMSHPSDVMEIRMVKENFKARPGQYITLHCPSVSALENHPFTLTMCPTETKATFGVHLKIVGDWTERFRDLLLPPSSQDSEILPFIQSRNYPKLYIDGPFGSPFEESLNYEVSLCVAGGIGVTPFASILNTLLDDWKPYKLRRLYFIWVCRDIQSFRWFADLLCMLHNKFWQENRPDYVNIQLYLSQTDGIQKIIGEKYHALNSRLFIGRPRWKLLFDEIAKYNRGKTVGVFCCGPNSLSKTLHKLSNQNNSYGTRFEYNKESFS
# [10] = target: NADPH oxidase 5 (Homo sapiens) (UniProt Q96PH1); experiment: NOX5-dependent H2O2 signal modulators, primary screen, NOX inhibitor project, cell-based, HEK293-NOX5, Amplex Red fluorescence (AID 1161); conditions: HEK293-NOX5, ionomycin, 45 min, higher = more signal
# Sequence of NADPH oxidase 5 (Homo sapiens) (Q96PH1 whole entry, looked up): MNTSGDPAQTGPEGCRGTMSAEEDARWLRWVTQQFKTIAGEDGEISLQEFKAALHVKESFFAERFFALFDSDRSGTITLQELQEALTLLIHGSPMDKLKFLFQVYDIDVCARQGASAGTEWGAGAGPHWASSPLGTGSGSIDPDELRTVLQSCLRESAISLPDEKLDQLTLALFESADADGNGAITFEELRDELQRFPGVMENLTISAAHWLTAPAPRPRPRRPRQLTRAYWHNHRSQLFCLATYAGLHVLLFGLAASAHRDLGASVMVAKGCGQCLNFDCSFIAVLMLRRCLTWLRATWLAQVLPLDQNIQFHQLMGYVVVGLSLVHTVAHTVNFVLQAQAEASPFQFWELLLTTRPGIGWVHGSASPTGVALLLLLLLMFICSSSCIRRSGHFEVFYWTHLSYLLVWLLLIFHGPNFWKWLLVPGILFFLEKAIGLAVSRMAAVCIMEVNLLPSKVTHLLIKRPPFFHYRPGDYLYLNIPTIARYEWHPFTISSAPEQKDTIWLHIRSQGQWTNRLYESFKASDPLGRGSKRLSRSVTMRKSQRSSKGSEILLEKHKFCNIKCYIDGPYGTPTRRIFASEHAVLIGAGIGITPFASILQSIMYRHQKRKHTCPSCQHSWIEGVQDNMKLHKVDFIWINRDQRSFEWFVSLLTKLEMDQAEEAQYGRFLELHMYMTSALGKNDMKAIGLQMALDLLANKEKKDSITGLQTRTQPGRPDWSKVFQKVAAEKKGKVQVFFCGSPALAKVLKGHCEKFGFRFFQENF
Structure (SMILES),z-score [1],composite z-score [2],z-score [3],z-score [4],z-score [5],z-score [6],z-score [7],z-score [8],z-score [9],z-score [10]
CN1C(=O)C2C=CC(C(O)c3cccc4ccccc34)N(N3CCCCC3)C2C1=O (stereo not given),-1.57 (inactive),-0.0798,0.669 (inactive),0.958 (inactive),-0.284 (inactive),0.878 (inactive),-1.32,-0.671 (inactive),-1.97 (inactive),-0.766
CCOc1cc(C(O)C2C=CC3C(=O)N(c4ccccc4)C(=O)C3N2Nc2ccc(C#N)cc2)ccc1O (stereo not given),-1.17 (inactive),0.302,16.3 (active),2.72 (inactive),0.743 (inactive),1.27 (inactive),-1.03,-2.87 (inactive),-5.02 (inactive),-4.31
C=CCOC(=O)[C@H]1[C@@H]2C(=O)O[C@@H](c3ccccc3)[C@@H](c3ccccc3)N2[C@@H](c2ccc(OCCOC(=O)[C@@H]3C[C@@H]4C(=O)N5CCC[C@H]5C(=O)N4[C@@H]3c3ccc(O)cc3)cc2)[C@]12C(=O)Nc1ccc(I)cc12,-0.695 (inactive),0.293,1.81 (inactive),1.74 (inactive),0.836 (inactive),0.889 (inactive),-0.597,1.47 (inactive),0.482 (inactive),0.186
CC1=C([C@H](O)CCc2ccccc2)[C@H](CO)[C@@H]2C(=O)N(C)C(=O)[C@@H]2C1,1.13 (inactive),0.184,4.81 (inactive),0.403 (inactive),-0.0722 (inactive),-0.0393 (inactive),-0.167,-1.36 (inactive),0.412 (inactive),0.0196
O=C1C=C(c2ccccc2)C(=O)c2ccc([C@H]3Oc4ccccc4S(=O)(=O)N4CCC[C@@H]34)cc21,0.864 (inactive),-0.08,2.45 (inactive),0.0567 (inactive),-0.37 (inactive),-0.236 (inactive),0.208,0.398 (inactive),-5.41 (inactive),-6.41
CN(C)C(=O)[C@@]1(Cc2ccccc2CN=[N+]=[N-])N=C(c2ccc(OCCCO)cc2)O[C@H]1c1ccccc1CN=[N+]=[N-],-0.395 (inactive),0.315,10.9 (active),1.46 (inactive),0.589 (inactive),0.515 (inactive),0.0709,-0.379 (inactive),1.43 (inactive),2.09
CC(C)(C)OC(=O)CC[C@@]1(C(=O)NCc2ccccc2)N=C(c2ccc(OCCCO)cc2)O[C@@H]1c1ccccc1N=[N+]=[N-],0.775 (inactive),0.347,33.2 (active),30 (active),4.99 (inactive),6.74 (inactive),0.787,-1.8 (inactive),0.457 (inactive),-1.86
CC(=O)NCCCC[C@@H]1NC(=O)[C@@H]2C[C@H](C(=O)NCCCC[N+](C)(C)C)[C@H](c3ccc(O)cc3)N2C1=O,-0.003 (inactive),0.389,0.369 (inactive),-1.08 (inactive),0.267 (inactive),-2.27 (inactive),1.34,-3.26 (inactive),-2.25 (inactive),-4.41
CCCCCCc1nc(C2CC2)cc2c1[Si](C(C)C)(C(C)C)O[C@H]2c1ccccc1,-1.27 (inactive),-0.23,0.0479 (inactive),-0.0357 (inactive),0.453 (inactive),-0.11 (inactive),-0.653,-3.31 (inactive),-0.00134 (inactive),-1.77
CN1C(=O)C2C=CC(C(O)c3ccc(F)cc3)N(Nc3ccccc3)C2C1=O (stereo not given),-1.69 (inactive),0.0711,1.24 (inactive),1.05 (inactive),1.45 (inactive),0.582 (inactive),-0.85,-1.41 (inactive),-3.79 (inactive),-3.17
C[N+](C)(C)CCCCCCNC(=O)[C@H]1C[C@H]2C(=O)NCC(=O)N2[C@H]1c1ccc(O)cc1,0.16 (inactive),-0.455,1.76 (inactive),0.682 (inactive),-1.2 (inactive),-0.0189 (inactive),-0.217,0.446 (inactive),0.256 (inactive),0.328
CN(C)CCCCNC(=O)[C@@H]1C[C@@H]2C(=O)N[C@@H](Cc3ccccc3)C(=O)N2[C@@H]1c1cccc(OCCO)c1,2.93 (inactive),0.243,7.44 (inactive),-0.16 (inactive),-1.84 (inactive),-1.29 (inactive),0.602,0.767 (inactive),0.74 (inactive),1.55
COc1cc2c(cc1O)C(C)N(Cc1ccc([N+](=O)[O-])o1)CC2 (stereo not given),-0.984 (inactive),0.245,18.3 (active),2.09 (inactive),0.831 (inactive),0.424 (inactive),-0.31,-4.17 (inactive),-2.17 (inactive),-3.28
COCCOC(=O)N1C(=O)[C@@]2(c3cc(C#CC4(O)CCCCCC4)ccc31)[C@H](c1ccc(O)cc1)N1[C@H](c3ccccc3)[C@H](c3ccccc3)OC(=O)[C@H]1[C@@H]2C(=O)NC[C@H](O)c1ccccc1,-0.686 (inactive),0.405,1.14 (inactive),0.487 (inactive),-1.17 (inactive),0.196 (inactive),0.101,1.97 (inactive),0.895 (inactive),1.2
CC(C)[Si](C#C[Si](C(C)C)(C(C)C)C(C)C)(O[C@H](C)c1cn([C@H](CO)Cc2ccccc2)nn1)C(C)C,2.09 (inactive),-0.212,0.532 (inactive),0.655 (inactive),-0.116 (inactive),0.359 (inactive),0.479,-1.96 (inactive),0.188 (inactive),0.0884
OCC1CC(c2ccccc2)=NO1 (stereo not given),0.727 (inactive),0.0278,5.51 (inactive),0.623 (inactive),-0.182 (inactive),0.206 (inactive),0.137,-1.17 (inactive),-0.137 (inactive),0.273
CC(=O)NCCCC[C@@H]1NC(=O)[C@H]2C[C@@H](C(=O)NCCCC[N+](C)(C)C)[C@@H](c3cccc(OCCO)c3)N2C1=O,0.485 (inactive),0.165,2.46 (inactive),0.331 (inactive),-1.58 (inactive),0.374 (inactive),-0.611,-1.23 (inactive),-0.477 (inactive),-1.08
CC1CC/C=C\[C@H]2OC34C=CCN(C(C)C)C(=O)[C@H]3N(CCCCCCO)C(=O)[C@@H]4C2C(=O)O1 (stereo not given in full),3.07 (inactive),-0.45,0.719 (inactive),0.259 (inactive),-0.987 (inactive),-0.751 (inactive),1.26,0.882 (inactive),0.119 (inactive),2.1
COc1cc(OC)c(C(O)C2C=CC3C(=O)N(c4ccccc4)C(=O)C3N2Nc2ccccc2)cc1Br (stereo not given),-0.789 (inactive),0.0834,20.2 (active),5.27 (inactive),0.508 (inactive),2.03 (inactive),-0.543,-1.61 (inactive),-4.38 (inactive),-2.38
[N-]=[N+]=Nc1ccccc1[C@H]1OC(c2ccc(OCCCO)cc2)=N[C@@]1(CCS(=O)(=O)c1ccccc1)C(=O)NCCN1CCOCC1,-0.0631 (inactive),0.458,28.9 (active),25.6 (active),0.931 (inactive),1.8 (inactive),0.468,-2.18 (inactive),-0.233 (inactive),-1.47
CCCCC=C[C@@H](NC(=O)c1ccc(-c2ccccc2)cc1)c1ccccc1,-1.63 (inactive),0.258,2.54 (inactive),0.631 (inactive),-0.309 (inactive),0.862 (inactive),0.0893,-0.473 (inactive),-1.12 (inactive),1.46
Cc1ccc(S[C@]2(C(=O)O)CC(=O)N(Cc3cc(C(F)(F)F)cc(C(F)(F)F)c3)[C@@H]2c2ccc(CO)cc2)cc1,-1.21 (inactive),-0.239,2.76 (inactive),1.01 (inactive),1.44 (inactive),0.769 (inactive),-0.482,0.86 (inactive),-0.271 (inactive),0.0502
O=C1c2ccccc2[C@](Cc2ccccc2I)(C(=O)NCC(F)(F)F)[C@H](c2ccc(CO)cc2)N1C1CCCCC1,1.25 (inactive),0.0686,7.04 (inactive),0.605 (inactive),2 (inactive),0.0361 (inactive),0.175,-2.92 (inactive),0.179 (inactive),1.69
C[C@]1(C(=O)NC2CC2)c2ccccc2C(=O)N(Cc2ccccc2)[C@H]1c1ccc(CO)cc1,2.07 (inactive),-0.147,2.84 (inactive),0.17 (inactive),0.475 (inactive),-0.779 (inactive),2.26,-0.148 (inactive),-1.55 (inactive),-0.249
